# Paper PMC7862700, “An all-to-all approach to the identification of sequence-specific readers for epigenetic DNA modifications on cytosine”
# Columns and labels:
# Assay in all cases: DAPPL (digital affinity profiling via proximity ligation, sequencing); 10 mM Tris-HCl pH 7.5, 50 mM NaCl, 1 mM DTT, 4% glycerol, room temperature, 30 min; GST-TFs on glutathione beads, 16-mer random dsDNA library, 0.1% formaldehyde crosslink after washing; high values mean tight binding
# [1] = target: T1, FEV (Homo sapiens, UniProt Q99581 1-238); details: protein: recombinant; tags: N-terminal GST; dsDNA, one strand shown
# T1 sequence: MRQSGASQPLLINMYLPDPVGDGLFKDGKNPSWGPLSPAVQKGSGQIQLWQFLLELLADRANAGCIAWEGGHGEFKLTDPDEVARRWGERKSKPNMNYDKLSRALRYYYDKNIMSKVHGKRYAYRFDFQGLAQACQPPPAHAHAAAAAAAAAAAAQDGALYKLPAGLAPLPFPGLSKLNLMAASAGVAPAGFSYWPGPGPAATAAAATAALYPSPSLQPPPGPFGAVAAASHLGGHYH
# In short: (§1)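 Binding signal is each hexamer's read frequency for a factor divided by its frequency in the tag-only sample. The factors were GST-fused human transcription factors from yeast, captured on glutathione beads, DNA-barcoded and pooled with that sample. Pools were incubated with 200 nmole of a random double-stranded 16-mer DNA library in Tris/NaCl/DTT/glycerol buffer at room temperature for 30 min, then washed, crosslinked with 0.1% formaldehyde, proximity-ligated with BsaI/T4 ligase (1 h, 37 °C), PCR-amplified and sequenced on an Illumina NextSeq500.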
# [2] = target: ETV5 (Homo sapiens, UniProt P41161 1-510); details: protein: recombinant; tags: N-terminal GST; dsDNA, one strand shown
# Sequence of ETV5 (P41161 whole entry): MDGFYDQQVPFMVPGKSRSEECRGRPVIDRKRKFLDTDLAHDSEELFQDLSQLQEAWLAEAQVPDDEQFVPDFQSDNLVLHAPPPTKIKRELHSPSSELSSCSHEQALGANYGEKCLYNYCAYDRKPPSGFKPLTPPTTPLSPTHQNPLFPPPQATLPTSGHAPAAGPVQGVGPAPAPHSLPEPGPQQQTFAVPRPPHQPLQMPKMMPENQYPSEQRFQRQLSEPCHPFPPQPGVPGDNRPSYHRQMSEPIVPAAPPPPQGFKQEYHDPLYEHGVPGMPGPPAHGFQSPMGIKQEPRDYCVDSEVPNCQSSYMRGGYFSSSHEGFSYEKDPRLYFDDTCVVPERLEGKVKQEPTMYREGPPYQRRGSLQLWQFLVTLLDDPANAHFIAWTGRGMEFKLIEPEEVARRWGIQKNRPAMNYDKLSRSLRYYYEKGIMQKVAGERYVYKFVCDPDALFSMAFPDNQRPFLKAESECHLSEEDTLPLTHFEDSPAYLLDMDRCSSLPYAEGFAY
# In short: as §1
# [3] = target: HSF1 (Homo sapiens, UniProt Q00613 1-529); details: protein: recombinant; tags: N-terminal GST; chain copies: 3; dsDNA, one strand shown
# Sequence of HSF1 (Q00613 whole entry): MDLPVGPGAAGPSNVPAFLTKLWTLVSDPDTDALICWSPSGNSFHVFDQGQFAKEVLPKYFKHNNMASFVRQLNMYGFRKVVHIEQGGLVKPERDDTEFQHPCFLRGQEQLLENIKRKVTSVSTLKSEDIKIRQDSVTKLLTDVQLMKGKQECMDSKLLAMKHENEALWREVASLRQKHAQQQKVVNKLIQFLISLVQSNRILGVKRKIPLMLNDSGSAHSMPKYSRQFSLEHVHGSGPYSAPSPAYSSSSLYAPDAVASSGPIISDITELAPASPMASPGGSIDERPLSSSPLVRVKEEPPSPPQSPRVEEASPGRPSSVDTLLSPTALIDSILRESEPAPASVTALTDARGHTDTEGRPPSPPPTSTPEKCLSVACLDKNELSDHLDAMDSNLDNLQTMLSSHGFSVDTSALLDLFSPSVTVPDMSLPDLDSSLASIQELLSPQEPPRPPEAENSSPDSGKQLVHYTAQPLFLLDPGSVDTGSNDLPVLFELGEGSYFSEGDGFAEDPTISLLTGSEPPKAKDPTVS
# In short: as §1
# [4] = target: T2, SPIC (Homo sapiens, UniProt Q8N5J4 1-248); details: protein: recombinant; tags: N-terminal GST; dsDNA, one strand shown
# T2 sequence: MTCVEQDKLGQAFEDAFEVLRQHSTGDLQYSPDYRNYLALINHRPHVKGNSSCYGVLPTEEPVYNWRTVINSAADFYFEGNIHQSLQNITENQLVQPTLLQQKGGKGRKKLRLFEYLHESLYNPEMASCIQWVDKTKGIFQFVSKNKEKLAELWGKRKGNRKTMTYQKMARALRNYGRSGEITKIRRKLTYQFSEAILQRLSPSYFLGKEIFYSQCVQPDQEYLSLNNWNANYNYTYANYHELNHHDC
# In short: as §1
# [5] = target: ELF4 (Homo sapiens, UniProt Q99607 1-663); details: protein: recombinant; tags: N-terminal GST; dsDNA, one strand shown
# Sequence of ELF4 (Q99607 whole entry): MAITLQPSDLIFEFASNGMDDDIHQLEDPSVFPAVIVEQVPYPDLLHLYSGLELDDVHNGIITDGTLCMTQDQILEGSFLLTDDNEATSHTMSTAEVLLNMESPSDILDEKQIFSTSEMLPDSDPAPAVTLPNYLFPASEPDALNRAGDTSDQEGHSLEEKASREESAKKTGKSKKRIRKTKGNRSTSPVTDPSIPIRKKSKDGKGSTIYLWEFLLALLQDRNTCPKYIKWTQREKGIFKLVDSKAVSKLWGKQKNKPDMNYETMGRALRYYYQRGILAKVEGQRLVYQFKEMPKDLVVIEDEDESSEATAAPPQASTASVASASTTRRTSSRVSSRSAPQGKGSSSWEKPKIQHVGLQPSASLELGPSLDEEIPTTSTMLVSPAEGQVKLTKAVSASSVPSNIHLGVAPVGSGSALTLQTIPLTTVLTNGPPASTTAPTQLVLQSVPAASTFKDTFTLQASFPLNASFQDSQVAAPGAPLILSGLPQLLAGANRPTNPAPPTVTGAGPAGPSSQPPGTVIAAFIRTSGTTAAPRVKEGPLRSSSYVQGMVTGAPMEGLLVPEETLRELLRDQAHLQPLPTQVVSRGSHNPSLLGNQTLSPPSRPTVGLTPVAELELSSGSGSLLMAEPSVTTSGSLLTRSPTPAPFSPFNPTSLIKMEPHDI
# In short: as §1
# [6] = target: T3, ELK4 (Homo sapiens, UniProt P28324-2 1-405); details: protein: recombinant; tags: N-terminal GST; dsDNA, one strand shown
# T3 sequence: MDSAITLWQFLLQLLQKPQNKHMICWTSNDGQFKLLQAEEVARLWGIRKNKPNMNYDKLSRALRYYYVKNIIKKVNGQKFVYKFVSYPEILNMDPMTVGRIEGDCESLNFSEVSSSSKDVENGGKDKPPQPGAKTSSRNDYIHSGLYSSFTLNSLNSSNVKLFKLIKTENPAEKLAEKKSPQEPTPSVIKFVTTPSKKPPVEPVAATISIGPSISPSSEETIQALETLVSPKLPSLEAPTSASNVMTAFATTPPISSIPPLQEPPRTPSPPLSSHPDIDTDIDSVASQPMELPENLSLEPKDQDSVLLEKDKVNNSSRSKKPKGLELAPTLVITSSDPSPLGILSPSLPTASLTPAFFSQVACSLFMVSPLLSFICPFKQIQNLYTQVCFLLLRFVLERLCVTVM
# In short: as §1
# [7] = target: T4, ETV2 (Homo sapiens, UniProt O00321 1-342); details: protein: recombinant; tags: N-terminal GST; dsDNA, one strand shown
# T4 sequence: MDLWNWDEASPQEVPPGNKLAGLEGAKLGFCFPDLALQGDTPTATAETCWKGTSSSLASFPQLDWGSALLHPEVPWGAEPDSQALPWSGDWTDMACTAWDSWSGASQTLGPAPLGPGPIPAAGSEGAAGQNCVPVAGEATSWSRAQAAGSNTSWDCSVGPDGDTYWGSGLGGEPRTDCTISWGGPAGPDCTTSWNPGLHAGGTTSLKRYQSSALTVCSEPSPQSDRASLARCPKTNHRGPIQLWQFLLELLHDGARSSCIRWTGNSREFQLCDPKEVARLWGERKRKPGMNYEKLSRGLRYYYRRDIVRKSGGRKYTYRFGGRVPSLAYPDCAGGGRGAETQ
# In short: as §1
# [8] = target: T5, ELF3 (Homo sapiens, UniProt P78545 1-371); details: protein: recombinant; tags: N-terminal GST; dsDNA, one strand shown
# T5 sequence: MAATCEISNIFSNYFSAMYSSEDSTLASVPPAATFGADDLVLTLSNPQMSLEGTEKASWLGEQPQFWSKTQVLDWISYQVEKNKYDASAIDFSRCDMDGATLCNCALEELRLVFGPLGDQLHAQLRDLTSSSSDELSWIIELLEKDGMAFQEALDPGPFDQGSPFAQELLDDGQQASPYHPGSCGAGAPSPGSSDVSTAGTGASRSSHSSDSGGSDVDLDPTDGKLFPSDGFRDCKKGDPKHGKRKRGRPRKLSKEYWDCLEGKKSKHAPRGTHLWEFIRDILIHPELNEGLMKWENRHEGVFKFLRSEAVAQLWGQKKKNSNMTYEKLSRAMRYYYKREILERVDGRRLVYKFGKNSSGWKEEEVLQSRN
# In short: as §1
# [9] = target: CRX (Homo sapiens, UniProt O43186 1-299); details: protein: recombinant; tags: N-terminal GST; dsDNA, one strand shown
# Sequence of CRX (O43186 whole entry): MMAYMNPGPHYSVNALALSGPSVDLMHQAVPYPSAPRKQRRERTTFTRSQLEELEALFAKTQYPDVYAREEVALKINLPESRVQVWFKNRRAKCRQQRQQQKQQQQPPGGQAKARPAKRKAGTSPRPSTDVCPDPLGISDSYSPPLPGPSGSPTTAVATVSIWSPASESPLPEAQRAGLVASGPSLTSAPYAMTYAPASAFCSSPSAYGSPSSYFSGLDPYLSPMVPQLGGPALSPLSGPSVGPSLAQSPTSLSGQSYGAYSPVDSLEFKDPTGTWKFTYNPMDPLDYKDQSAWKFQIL
# In short: as §1
# [10] = target: ETV1 (Homo sapiens, UniProt P50549 1-477); details: protein: recombinant; tags: N-terminal GST; dsDNA, one strand shown
# Sequence of ETV1 (P50549 whole entry): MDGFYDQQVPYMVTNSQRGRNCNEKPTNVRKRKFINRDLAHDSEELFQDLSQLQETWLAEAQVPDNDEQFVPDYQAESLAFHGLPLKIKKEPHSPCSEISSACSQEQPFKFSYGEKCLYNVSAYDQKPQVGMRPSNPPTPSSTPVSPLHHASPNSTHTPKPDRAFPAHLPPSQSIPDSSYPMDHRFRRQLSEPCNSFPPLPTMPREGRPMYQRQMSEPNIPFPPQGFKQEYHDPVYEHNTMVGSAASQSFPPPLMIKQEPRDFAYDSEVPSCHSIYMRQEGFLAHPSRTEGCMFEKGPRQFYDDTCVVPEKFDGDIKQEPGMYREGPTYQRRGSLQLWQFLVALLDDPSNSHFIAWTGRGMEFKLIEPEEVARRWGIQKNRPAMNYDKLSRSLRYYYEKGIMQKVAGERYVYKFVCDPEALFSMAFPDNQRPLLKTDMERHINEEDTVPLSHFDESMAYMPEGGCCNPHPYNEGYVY
# In short: as §1
# [11] = target: T6, ERF (Homo sapiens, UniProt P50548 1-548); details: protein: recombinant; tags: N-terminal GST; dsDNA, one strand shown
# T6 sequence: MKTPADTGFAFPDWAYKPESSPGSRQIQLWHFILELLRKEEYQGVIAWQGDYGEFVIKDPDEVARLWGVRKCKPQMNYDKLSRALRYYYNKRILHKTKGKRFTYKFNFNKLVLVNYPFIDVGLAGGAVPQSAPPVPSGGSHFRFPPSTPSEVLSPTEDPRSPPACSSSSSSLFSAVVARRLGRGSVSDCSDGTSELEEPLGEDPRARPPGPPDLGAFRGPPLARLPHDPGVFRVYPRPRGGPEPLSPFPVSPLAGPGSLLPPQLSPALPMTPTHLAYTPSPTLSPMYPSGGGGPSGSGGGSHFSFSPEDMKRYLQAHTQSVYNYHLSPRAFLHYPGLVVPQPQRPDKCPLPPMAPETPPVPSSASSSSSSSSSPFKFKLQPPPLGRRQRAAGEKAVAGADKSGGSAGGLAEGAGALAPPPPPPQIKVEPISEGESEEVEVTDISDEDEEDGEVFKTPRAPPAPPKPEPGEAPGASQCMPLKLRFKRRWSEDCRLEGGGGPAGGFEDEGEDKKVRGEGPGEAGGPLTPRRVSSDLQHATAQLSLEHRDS
# In short: as §1
# [12] = target: T7, ETV3L (Homo sapiens, UniProt Q6ZN32 1-361); details: protein: recombinant; tags: N-terminal GST; dsDNA, one strand shown
# T7 sequence: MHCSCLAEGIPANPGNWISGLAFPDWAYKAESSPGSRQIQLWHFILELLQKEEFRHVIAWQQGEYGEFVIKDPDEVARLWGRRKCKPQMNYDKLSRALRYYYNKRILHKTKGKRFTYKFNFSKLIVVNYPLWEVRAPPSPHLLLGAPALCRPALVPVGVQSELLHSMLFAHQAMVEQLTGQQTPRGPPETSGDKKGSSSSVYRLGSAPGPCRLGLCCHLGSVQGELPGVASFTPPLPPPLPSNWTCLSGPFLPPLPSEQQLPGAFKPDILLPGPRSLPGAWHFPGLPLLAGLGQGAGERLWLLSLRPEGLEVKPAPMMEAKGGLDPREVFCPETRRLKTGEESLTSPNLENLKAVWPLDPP
# In short: as §1
# [13] = target: T8, ETS2 (Homo sapiens, UniProt P15036 1-469); details: protein: recombinant; tags: N-terminal GST; dsDNA, one strand shown
# T8 sequence: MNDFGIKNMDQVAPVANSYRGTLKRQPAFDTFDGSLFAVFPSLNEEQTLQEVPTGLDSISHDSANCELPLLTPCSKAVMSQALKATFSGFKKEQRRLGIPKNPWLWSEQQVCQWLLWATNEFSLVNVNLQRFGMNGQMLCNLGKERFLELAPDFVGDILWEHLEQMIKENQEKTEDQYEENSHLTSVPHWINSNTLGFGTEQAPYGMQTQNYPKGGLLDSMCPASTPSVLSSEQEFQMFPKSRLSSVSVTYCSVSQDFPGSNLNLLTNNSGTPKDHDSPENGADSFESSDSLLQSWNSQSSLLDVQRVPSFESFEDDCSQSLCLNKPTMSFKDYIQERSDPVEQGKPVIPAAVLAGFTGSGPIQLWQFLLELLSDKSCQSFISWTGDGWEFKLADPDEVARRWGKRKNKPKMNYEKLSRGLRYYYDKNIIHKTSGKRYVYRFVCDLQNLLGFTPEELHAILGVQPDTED
# In short: as §1
# [14] = target: T9, SPDEF (Homo sapiens, UniProt O95238 1-335); details: protein: recombinant; tags: N-terminal GST; dsDNA, one strand shown
# T9 sequence: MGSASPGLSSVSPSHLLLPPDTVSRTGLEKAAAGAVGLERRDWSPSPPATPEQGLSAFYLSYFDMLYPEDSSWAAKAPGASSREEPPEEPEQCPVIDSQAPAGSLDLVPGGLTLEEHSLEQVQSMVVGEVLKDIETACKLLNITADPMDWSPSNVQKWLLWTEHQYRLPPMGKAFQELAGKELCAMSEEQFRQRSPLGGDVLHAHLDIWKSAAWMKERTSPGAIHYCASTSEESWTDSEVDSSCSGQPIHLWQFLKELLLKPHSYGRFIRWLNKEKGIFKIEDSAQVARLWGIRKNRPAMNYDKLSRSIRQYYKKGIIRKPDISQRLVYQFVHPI
# In short: as §1
# [15] = target: T10, ETV7 (Homo sapiens, UniProt Q9Y603 1-341); details: protein: recombinant; tags: N-terminal GST; dsDNA, one strand shown
# T10 sequence: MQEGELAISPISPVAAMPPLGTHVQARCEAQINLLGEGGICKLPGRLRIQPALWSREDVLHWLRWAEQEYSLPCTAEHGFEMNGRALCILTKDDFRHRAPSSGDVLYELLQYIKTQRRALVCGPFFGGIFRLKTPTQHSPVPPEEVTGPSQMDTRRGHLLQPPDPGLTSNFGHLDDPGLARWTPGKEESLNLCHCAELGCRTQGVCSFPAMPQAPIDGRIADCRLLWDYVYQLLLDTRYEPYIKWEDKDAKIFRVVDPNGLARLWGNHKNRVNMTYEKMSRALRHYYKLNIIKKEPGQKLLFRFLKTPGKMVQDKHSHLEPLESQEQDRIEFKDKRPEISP
# In short: as §1
# [16] = target: T11, ELF5 (Homo sapiens, UniProt Q9UKW6-2 1-255); details: protein: recombinant; tags: N-terminal GST; dsDNA, one strand shown
# T11 sequence: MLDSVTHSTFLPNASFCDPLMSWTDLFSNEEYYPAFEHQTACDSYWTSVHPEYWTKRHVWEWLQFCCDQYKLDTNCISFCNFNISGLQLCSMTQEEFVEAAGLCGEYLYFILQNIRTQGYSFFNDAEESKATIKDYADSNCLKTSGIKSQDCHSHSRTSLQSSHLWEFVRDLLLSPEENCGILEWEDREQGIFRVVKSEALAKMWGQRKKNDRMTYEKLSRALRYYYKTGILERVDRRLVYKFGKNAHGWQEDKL
# In short: as §1
# [17] = target: T12, ETV3 (Homo sapiens, UniProt P41162-2 1-143); details: protein: recombinant; tags: N-terminal GST; dsDNA, one strand shown
# T12 sequence: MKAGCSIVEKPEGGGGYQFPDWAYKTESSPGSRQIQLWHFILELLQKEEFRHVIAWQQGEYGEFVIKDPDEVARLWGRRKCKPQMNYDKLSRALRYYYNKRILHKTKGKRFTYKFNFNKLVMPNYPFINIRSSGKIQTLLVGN
# In short: as §1
# [18] = target: ETV6 (Homo sapiens, UniProt P41212 1-452); details: protein: recombinant; tags: N-terminal GST; dsDNA, one strand shown
# Sequence of ETV6 (P41212 whole entry): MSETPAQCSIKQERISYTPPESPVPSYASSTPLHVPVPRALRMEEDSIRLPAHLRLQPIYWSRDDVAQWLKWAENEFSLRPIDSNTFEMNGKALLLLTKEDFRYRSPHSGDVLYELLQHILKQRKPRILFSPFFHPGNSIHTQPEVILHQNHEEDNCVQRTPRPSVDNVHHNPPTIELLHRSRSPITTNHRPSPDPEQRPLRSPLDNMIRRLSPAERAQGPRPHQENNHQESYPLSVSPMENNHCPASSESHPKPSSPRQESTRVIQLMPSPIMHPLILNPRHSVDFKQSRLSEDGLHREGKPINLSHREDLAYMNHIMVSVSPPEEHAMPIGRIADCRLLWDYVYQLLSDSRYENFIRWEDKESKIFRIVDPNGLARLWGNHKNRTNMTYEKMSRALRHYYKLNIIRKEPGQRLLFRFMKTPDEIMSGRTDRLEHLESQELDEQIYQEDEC
# In short: as §1
sequence,measurement,setting,value
TCTAAA,binding signal,[1],"1.15 fold enrichment (6-mer frequency, TF over GST control)"
same,binding signal,[2],"1.15 fold enrichment (6-mer frequency, TF over GST control)"
same,binding signal,[3],"1.46 fold enrichment (6-mer frequency, TF over GST control)"
same,binding signal,[4],"1.46 fold enrichment (6-mer frequency, TF over GST control)"
same,binding signal,[5],"1.27 fold enrichment (6-mer frequency, TF over GST control)"
same,binding signal,[6],"1.3 fold enrichment (6-mer frequency, TF over GST control)"
same,binding signal,[7],"1.27 fold enrichment (6-mer frequency, TF over GST control)"
same,binding signal,[8],"1.14 fold enrichment (6-mer frequency, TF over GST control)"
same,binding signal,[9],"1.6 fold enrichment (6-mer frequency, TF over GST control)"
same,binding signal,[10],"1.16 fold enrichment (6-mer frequency, TF over GST control)"
same,binding signal,[11],"1.17 fold enrichment (6-mer frequency, TF over GST control)"
same,binding signal,[12],"1.18 fold enrichment (6-mer frequency, TF over GST control)"
same,binding signal,[13],"1.21 fold enrichment (6-mer frequency, TF over GST control)"
same,binding signal,[14],"1.21 fold enrichment (6-mer frequency, TF over GST control)"
same,binding signal,[15],"1.18 fold enrichment (6-mer frequency, TF over GST control)"
same,binding signal,[16],"1.16 fold enrichment (6-mer frequency, TF over GST control)"
same,binding signal,[17],"1.28 fold enrichment (6-mer frequency, TF over GST control)"
same,binding signal,[18],"1.12 fold enrichment (6-mer frequency, TF over GST control)"
